Data taken from PubChem BioAssay (NCATS).
Inconclusive results are not listed. Active and inactive are the calls of the source. Calls follow the shape of the dose curve; as a rule, active = well fitted inhibition curve with a large enough effect; inconclusive = small, poorly fitted or top-dose-only effect; inactive = flat fitted curve, though single readings scatter.

Legend:
Experiment in all cases: Cytotoxic Profiling of Annotated Libraries Using Quantitative High-Throughput Screening (AID 1296008); also: nearly all actives have a fitted effect of over 60% in size
Details in all cases: Five cell lines viability, CellTiter-Glo ATP luminescence, 48-72 h; max response: stronger effect = lower value
HEK293 = test system: HEK293
How it was run: (§1)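 Compounds were pin-transferred onto cells and incubated 48 or 72 hr at 37 degree Celsius, 95% humidity. CellTiter-Glo was added, plates sat 10 min at room temperature, then ATP-coupled luminescence was imaged as the viability read-out.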

HaCat = test system: HaCat
How it was run: as §1

KB-3-1 = test system: KB-3-1
How it was run: as §1

NIH3T3 = test system: NIH3T3
How it was run: as §1

Measured: max response
% is scaled to controls: 0 for no effect and ±100 for the full control effect.

C=C1C(OC(=O)/C(C)=C\C)[C@@]23CCC4[C@@](C)(CCC[C@@]4(C)C(=O)O)C2CC[C@H]1C3OC(C)=O (some centres undefined)
inactive: HEK293 -4.19% | HaCat 4.6% | KB-3-1 5.82% | NIH3T3 1.34%

CC1(C)CC2=C3C=CC4C5(C)CCC(O)C(C)(C)C5CCC4(C)C3(C)CCC2(C)C(O)C1 (centres undefined)
inactive: HEK293 -1.33% | HaCat -3.58% | KB-3-1 -4.92% | NIH3T3 -2.26%

CC1(CCOC2OC(CO)C(O)C(O)C2O)CCC23OC2(C1)C(O)CC1C(C)(C(=O)O)CCCC13C (centres undefined)
inactive: HEK293 -6.41% | HaCat 3.2% | KB-3-1 8.97% | NIH3T3 0.419%

C=C1C(OC(C)=O)CCC2(C)CC3(OC)OC(=O)C(C)=C3CC12 (centres undefined)
inactive: HEK293 -22.9% | HaCat -0.749% | KB-3-1 7.17% | NIH3T3 0.22%

CCC1C(=O)OC23C=C[C@@H]4C(C(=O)O)=CO[C@H](O[C@@H]12)[C@@H]43 (some centres undefined)
inactive: HEK293 -24.7% | HaCat 2.84% | KB-3-1 -1.99% | NIH3T3 0.895%

CC(C)=CCC[C@](C)(O)[C@H]1CC[C@]2(C)[C@@H]1[C@H](O)CC1[C@@]3(C)CC[C@H](O)C(C)(C)C3[C@@H](O[C@@H]3O[C@H](CO)[C@@H](O)[C@H](O)[C@H]3O[C@@H]3OC[C@@H](O)[C@H](O)[C@H]3O)C[C@]12C (some centres undefined)
inactive: HEK293 4.3% | HaCat -1.39% | KB-3-1 | NIH3T3 1.41%

OCCc1ccc(O[C@@H]2O[C@H](CO)[C@@H](O)[C@H](O)[C@H]2O)cc1
inactive: HEK293 0.276% | HaCat -3.11% | KB-3-1 -1.98% | NIH3T3 2.39%

CC1=C(CCC(C)CC(=O)O)[C@@]2(C)CCCC(C)(C)C2CC1=O (some centres undefined)
inactive: HEK293 0.185% | HaCat -7.07% | KB-3-1 -1.22% | NIH3T3 -3.99%

CC(C)(F)C[C@@H](N[C@@H](c1ccc(-c2ccc(S(C)(=O)=O)cc2)cc1)C(F)(F)F)C(=O)NC1(C#N)CC1
inactive: HEK293 -10.4% | HaCat -33% | KB-3-1 | NIH3T3 -4.72%

CC(=O)c1ccc2c(c1)C(O)C(C(C)(C)O)O2 (centres undefined)
inactive: HEK293 -3.07% | HaCat 1.04% | KB-3-1 | NIH3T3 -18%

CC/C=C\[C@H](O)[C@H](O)C1=C(C)C(=O)[C@]2(O1)C(=O)N[C@@](OC)(C(=O)c1ccccc1)[C@@H]2O
inactive: HEK293 -0.3% | HaCat -9.21% | KB-3-1 7.92% | NIH3T3 1.26%

CC1CC[C@]2(C(=O)O)CC[C@]3(C(=O)O)C(=CCC4[C@@]5(C)CC[C@H](OC6OC(C)C(O)C(OC7OC(CO)C(O)C(O)C7O)C6O)C(C)(C)C5CC[C@]43C)C2C1C (some centres undefined)
inactive: HEK293 -0.0822% | HaCat -2.82% | KB-3-1 | NIH3T3 2.41%

CC1(C)CC[C@]2(C(=O)OC3OC(CO)C(O)C(O)C3O)CC[C@]3(C)C(=CCC4[C@@]5(C)CC[C@H](OC6OC(C(=O)O)C(O)C(OC7OC(CO)C(O)C(O)C7O)C6O)C(C)(C)C5CC[C@]43C)C2C1 (some centres undefined)
inactive: HEK293 1.3% | HaCat -1.22% | KB-3-1 -3.39% | NIH3T3 0.867%

C[C@@H]1O[C@@H](O[C@H]2[C@H](O)[C@@H](O)[C@H](OC[C@H]3O[C@@H](OC(=O)[C@]45CCC(C)(C)C[C@H]4C4=CCC6[C@@]7(C)CC[C@H](O[C@@H]8OC[C@H](O)[C@H](O[C@@H]9O[C@H](CO)[C@@H](O)[C@H](O)[C@H]9O)[C@H]8O)[C@@](C)(CO)C7CC[C@@]6(C)[C@]4(C)CC5)[C@H](O)[C@@H](O)[C@@H]3O)O[C@@H]2CO)[C@H](O)[C@H](O)[C@H]1O (some centres undefined)
inactive: HEK293 -14.9% | HaCat -0.978% | KB-3-1 8.88% | NIH3T3 -6.93%

C=C1[C@H](OC(C)=O)[C@H]2[C@@H](OC(C)=O)[C@](C)(OC(C)=O)C[C@]2(OC(C)=O)C(=O)[C@H](C)/C=C/C(C)(C)C(=O)[C@H](OC(=O)C(C)CC)[C@H]1OC(C)=O (some centres undefined)
inactive: HEK293 1.43% | HaCat -2.99% | KB-3-1 | NIH3T3 -13.5%

O=C(OC[C@H]1O[C@H](O[C@]2(CO)O[C@H](CO)[C@@H](O)[C@@H]2O)[C@H](O)[C@@H](O)[C@@H]1O)c1ccccc1
inactive: HEK293 1.14% | HaCat 0.397% | KB-3-1 8.19% | NIH3T3 4.12%
